# Source: PubChem BioAssay
# Rows were chosen to be rich in hits. Some 5.9% of all compounds tested hit in one or more screens of this group.
# Gal4-VP16 FLuc = Gal4-VP16 reporter inhibition counter-screen; Drosophila S2 Gal4-VP16 UAS-luciferase, luminescence, 20 h; Potency, µM (doses to about 53.6 µM), inactives show top-dose activity, negative = inhibition, usual class: inhibitors; 3.5% of 310,000 active;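 note: Gal4-VP16 expression switched on by copper sulfate through the metallothionein promoter; % is set by controls: 0 for no effect and ±100 for the full control effect; nearly all actives have a fitted effect of over 50% in size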
# RORgamma inh = inhibitors of mouse ROR gamma transcriptional activity. P51450. Drosophila S2 Gal4-RORgamma UAS-luciferase reporter, 20 h. Potency, µM (doses to about 53.6 µM), without a hit: at the top dose activity change, negative = inhibition, most hits filed as inhibitors. 5.4% of 310,000 active. AID 2551; note: % is set by controls: 0 for no effect and ±100 for the full control effect; nearly all actives have a fitted effect of over 60% in size
# Target sequence (P51450 whole entry, looked up, the tested form may be a part): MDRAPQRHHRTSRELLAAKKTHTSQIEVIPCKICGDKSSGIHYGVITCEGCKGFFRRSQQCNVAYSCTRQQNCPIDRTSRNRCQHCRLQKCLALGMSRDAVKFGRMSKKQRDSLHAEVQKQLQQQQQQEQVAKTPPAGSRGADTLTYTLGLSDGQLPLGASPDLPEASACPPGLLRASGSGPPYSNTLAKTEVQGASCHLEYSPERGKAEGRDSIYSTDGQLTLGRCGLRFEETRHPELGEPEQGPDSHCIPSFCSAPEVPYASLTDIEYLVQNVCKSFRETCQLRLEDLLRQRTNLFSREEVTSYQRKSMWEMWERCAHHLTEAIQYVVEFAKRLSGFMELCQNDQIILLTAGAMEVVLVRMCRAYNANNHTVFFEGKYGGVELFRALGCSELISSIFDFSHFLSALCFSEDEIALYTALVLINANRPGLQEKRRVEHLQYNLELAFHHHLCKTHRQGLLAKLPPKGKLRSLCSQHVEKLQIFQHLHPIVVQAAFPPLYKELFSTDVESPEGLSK
#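 Luminescence from a UAS-regulated Photinus luciferase reporter in stably transfected Drosophila Schneider cells is measured; decreased signal marks ROR gamma inhibition. Fusion expression is induced by 700 uM copper sulfate for 20 hr.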
# GLP1R inv ag = GLP-1 receptor (human) inverse agonism. AID 624417. HEK293 GLP-1R CRE-luciferase, luminescence, 24 h; GLP-1R form is constitutively active. P43220. Potency, µM (titrated, usually from 38.3 µM), for the others: at the top dose activity change, negative = inhibition, usual class: inhibitors. 1.6% of 410,000 active; note: % is set by controls: 0 for no effect and ±100 for the full control effect; nearly all actives have a fitted effect of over 55% in size
#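 Stable HEK293 clone (constitutively active GLP-1R + cAMP-response luciferase); 200 cells/uL plated, 12 h pre-culture, compound 24 hr, 37 deg C/5% CO2; detection reagent 12 min RT; luminescence.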
# GLP1R cytotox = cytotoxicity in counter-screen for GLP-1R inverse agonists; HEK293 cAMP-luciferase reporter cells, luminescence, 24 h; Potency, µM (highest dose often 38.3 µM), without a hit: at the highest dose activity change, negative = inhibition, most hits filed as inhibitors; 0.13% of 410,000 active; AID 624418;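 note: loss of luciferase light is scored as toxicity; % is set by controls: 0 for no effect and ±100 for the full control effect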
#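 Step one: seed cells (200 cells/uL, DMEM with 10% Nu serum, 1% pen-strep). Step two: 12-hour incubation at 37 deg C. Step three: pin 23 nL compound, incubate 24 hr. Step four: add luciferase reagent, read luminescence 12 min later.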
# GLP-1R agonist = activates the human GLP-1 receptor | P43220 | HEK293 GLP-1R CRE-luciferase, luminescence, 4-6 h; cells express a hypersensitive GLP-1R form | Potency, µM (doses to about 45.6 µM), inactives show at the highest dose activation, actives largely listed as activators | 0.007% of 380,000 active | AID 624172; note: % of control where 0% means no effect
# Numbers without * were called inactive; ? = inconclusive; . = no result given; ! = repeats disagree; [ ] = dose if it differs, or a comment. Calls come from the whole dose curve; as a rule, active = well fitted curve in the direction sought with a large enough effect; inconclusive = small, poorly fitted or top-dose-only effect, or another doubt; inactive = no such curve, though single readings can be large; an effect the other way counts as inactive or inconclusive. Potency is the fitted concentration of half-maximal effect.
SMILES,Gal4-VP16 FLuc,RORgamma inh,GLP1R inv ag,GLP1R cytotox,GLP-1R agonist
Cn1nc(CC(=O)N2CCN(c3ccccc3)CC2)c2ccccc2c1=O,-7%,-20%,1%,-2%,-9%
CCOC(=O)N1CCN(Cc2nc3cc(NC(=O)c4ccc([N+](=O)[O-])cc4)ccc3n2C(C)C)CC1,.,.,?,-18%,.
CCOCCCNC(=S)Nc1cc(OCC)c(NC(=O)c2ccco2)cc1OCC,-4%,7.9µM*,11%,11%,9%
O=C(CSc1ccc(Cl)cc1)Nc1nnc(-c2cccc([N+](=O)[O-])c2)s1,?,10µM*,16%,0%,5%
CCN(C(=O)c1cn(C)c(=O)c2cc(OC)c(OC)cc12)c1cc(C)ccc1C,-1%,19%,13%,-10%,0%
CCOC(=O)c1nn(-c2ccccc2)c(C(=O)OCC)c1N,2%,1.3µM*,45%,?,9%
CC12C=C(/C=C/c3ccc(F)cc3)C(C)(C1)C(c1ccc(F)cc1)CC2=O (stereo not given),2%[10 µM],1%[10 µM],.,.,.
CO/N=C\CC(=O)Nc1ccc(Oc2ccccc2)cc1,-3%,36%,1.3µM*,-23%,10%
CCOc1ccccc1/C=N/NC(=O)c1c(C)nc2ccc(Br)cn12,-4%,-25%,0%,-6%,7%
O=C(N/N=C/c1cccnc1)c1cccc(Cl)c1,-14%,5%,23%,2%,11%
COc1ccc(C(=O)CNc2ccccc2Br)cc1,?,1.8µM*,18%,9%,-1%
O=C(NC(=S)Nc1ccccc1N1CCCCC1)c1ccco1,4µM*,3.2µM*,?,?,21%
C/C(Cn1cnc([N+](=O)[O-])n1)=N\NC(=O)c1ccc(O)cc1O,?,0.2µM*,1%,-13%,8%
Cc1ccccc1CS(=O)(=O)c1nnc([C@H](Cc2ccccc2)NC(=O)OC(C)(C)C)o1,3.2µM*,-16%,10µM*,?,-17%
CCOc1ccc(N=Cc2ccc3ccccc3c2)cc1,-11%,3%,23%,-3%,-7%
CCCOc1ccc(C(=O)NC(=S)Nc2nc3ccccc3s2)cc1,?,0.79µM*,-2%,-22%,2%
CN(C(=S)NC(=O)c1ccccc1Br)C1CCCCC1,3.2µM*,0.89µM*,10µM*,?,3%
COC(=O)c1ccc(CSc2nc(C)nc3sc(C)c(C)c23)o1,4µM*,?,28%,3%,6%
CC1=NNC(=O)/C1=C\c1cn(-c2ccccc2)nc1-c1cccs1,4.5µM*,?,?,7.9µM*,1%
Cn1cccc1C(=O)N1CCC2(CCCN(Cc3ccc(C#N)cc3)C2)CC1,-5%,-20%,.,.,.
CCCCCCCCCCCCCCCC(=O)O[C@H]1[C@@H](O)[C@@H](O)[C@@H]([C@H](NC(=O)[C@@H]2C[C@@H](CCC)CN2C)[C@H](C)Cl)O[C@@H]1SC,.,.,.,.,-1%
Cc1ccc2nc(NC(=O)c3ccc4c(c3)OCO4)sc2c1,?,7.9µM*,8%,-12%,-2%
CCCCc1ccc(NC(=S)NCCc2ccc(S(N)(=O)=O)cc2)cc1,8.9µM*,?,-30%,-1%,2%
COc1cccc2nc3cc(C)c(C)cc3nc12,?,10µM*,?,2%,-4%
CC(C)NC(=S)N/N=C1\CCCc2ccccc21,4µM*,1.6µM*,?,?,6%
SMILES,Gal4-VP16 FLuc,RORgamma inh,GLP1R inv ag,GLP1R cytotox,GLP-1R agonist
CC(=O)c1cccc(NC(=O)N2CCCCCC2)c1,-4%,23%,4%,3%,-2%
CC1CN(C(=S)NC(=O)c2ccco2)CC(C)O1 (stereo not given),20µM*,4µM*,-20%,?,-24%
O=C(COCc1cc(-c2cccs2)on1)NCc1ccc(Cl)cc1,.,.,-19%,-5%,.
COc1ccccc1NS(=O)(=O)c1cc(C(=O)NCC(c2ccco2)N(C)C)ccc1C (stereo not given),.,.,?,-1%,8%
COc1ccc(C(=O)CCS(=O)(=O)c2ccc(C)cc2)cc1OC,4.5µM*,2.8µM*,?,?,-2%
Cc1nc2scc(C)n2c(=O)c1S(=O)(=O)Nc1cccc(O)c1,.,.,5%,16%,.
O=C(CSc1ccc2c(c1)OCCO2)NCCc1ccc(Cl)cc1Cl,-1%,-22%,11µM*,28%,3%
COc1cc(OC)cc(-c2nnc3n2N=C(c2ccc(OC)c(OC)c2)CS3)c1,-3%,-3%,.,.,.
CCN(CC)S(=O)(=O)c1cccc(-c2n[nH]c(=S)n2CC(C)C)c1,3%,8.9µM*,-1%,9%,2%
O=C(CSc1cccc[n+]1[O-])CSc1cccc[n+]1[O-],?,4µM*,?,?,1%
O=C(CSc1ccccc1)NCc1ccc2c(c1)CCN2C(=O)c1ccc(F)cc1,.,.,-20%,1%,.
CCC(=O)c1ccc(OCC(=O)Nc2cccc(S(=O)(=O)N(C)c3ccccc3)c2)cc1,.,.,?,-16%,-5%
Cc1cc(=O)[nH]c(N=N/C(=N/Nc2ccc(O)cc2)c2ccccc2)n1,-1%,-7%,-23%,-23%,-12%
COc1ccc(CCNC(=O)c2cc(Sc3cccc(Cl)c3)nc3ccccc23)cc1OC,.,.,?,-4%,.
COc1cccc(CNC(=O)C2CCN(c3nnc(-n4c(C)ccc4C)s3)CC2)c1,.,.,-12%,-1%,.
CN(/N=C/c1cc(Cl)cc(Cl)c1O)C(=S)NC(C)(C)C,16µM*,?,?,187%,2%
CC(C)(C)C1CCc2onc(C(=O)Nc3sc4c(c3C#N)CCCC4)c2C1 (stereo not given),.,.,12%,2%,.
CCOc1ccc(CC(=O)NCc2cn3c(C)csc3n2)cc1,5%,3%,43%,14%,-5%
CCOc1ccccc1CNC(=O)c1ccc2c(c1)N(Cc1ccc(C)cc1)CCS2,.,.,?,9%,.
Cn1c(-c2ccc(Cl)cc2)cnc1N,?,?,-5%,7%,-12%
C=CCn1c(C)cc(C(=O)CSc2nc3ccccc3[nH]2)c1C,13µM*,10µM*,0%,6%,-10%
CCOc1ccccc1NC(=O)c1c(NC(=O)CCC(=O)O)sc2c1CCCCC2,?,10µM*,47%,-9%,-7%
